Experimental data as given in PubChem BioAssay (EPA / NIEHS).
Calls of active or inactive are those of the source. How the source made its calls: active means hit-call score of the fitted dose curve at least 0.9, where 1 is the maximum; inactive means score below 0.9.

read-out: Pselectin, SELP (gene 6403); experiment: BSK_4H_Pselectin: BioMAP Diversity Plus: 4H Assay for Pselectin Biomarker Activity (AID 2283026); conditions: primary human endothelial cells (HUVEC); actives raise or lower the signal
Procedure, shortened: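 Primary human umbilical vein endothelial cells were treated 24 h, and cell-surface P-selectin was then quantified by ELISA. Bidirectional fit versus DMSO; cytotoxicity checked in parallel cultures by SRB total-protein staining.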

| SMILES | AC50 | outcome |
| --- | --- | --- |
| NC(=O)c1nc(-c2cccc(-c3cc(F)ccc3OCC(F)(F)C(F)(F)F)c2)n[nH]1 | 30.8 µM (active) |  |
| O=C(Nc1ccc(Cl)cc1)Nc1ccc(Cl)c(Cl)c1 | 2.6 µM (active) |  |
| CCCCCCCCCCCC[N+](C)(C)C | 20 µM (active) |  |
| CC[C@H](NC(=O)c1cc(F)ccc1NS(=O)(=O)c1cccc2cccnc12)c1ccccc1 |  | inactive |
| O=C=NCCCCCCN=C=O |  | inactive |
| CN(C)C(=O)C1(N2CCCCC2)CCN(CC[C@@]2(c3ccc(Cl)c(Cl)c3)CN(C(=O)c3ccccc3)CCO2)CC1 | 15.6 µM (active) |  |
| CCCCOC(=O)CC(CC(=O)OCCCC)(OC(C)=O)C(=O)OCCCC |  | inactive |
| Clc1ccccc1C(c1ccccc1)(c1ccccc1)n1ccnc1 | 8.64 µM (active) |  |
| Cc1occc1C(=O)Nc1ccc(C(=O)N2CCC(F)(F)/C(=C\C(=O)N3CCC(N4CCCCC4)CC3)c3ccccc32)cc1 |  | inactive |
| Cc1cn([C@H]2C[C@H](N=[N+]=[N-])[C@@H](CO)O2)c(=O)[nH]c1=O |  | inactive |
| Oc1ccc2ccccc2c1 |  | inactive |
| COc1ccc2cc(S(=O)(=O)N[C@H](CC(=O)N[C@H](Cc3ccc(CN4[C@H](C)CCC[C@@H]4C)cc3)C(=O)N(C)C(C)C)c3ccc4c(c3)OCO4)ccc2c1 | 10.8 µM (active) |  |
| CCCCCCCCCC(=O)O |  | inactive |
| CC(C)(C)c1csc(-c2cc3cc(OCc4ccccc4CC(=O)O)ccc3o2)n1 | 18.7 µM (active) |  |
| CC(C)(C)c1cc(/C=C2\SC(N)=NC2=O)cc(C(C)(C)C)c1O | 13.3 µM (active) |  |
